Giardia kill = kills Giardia lamblia | actives 0.15% (n = 340,000) | Giardia lamblia trophozoite viability | activity change, % at 7.66 µM, hits read low; in the data active = activity change below about -80%; inconclusive = between about -30% and that limit;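 note: parasites exposed to compound for two days anaerobically before the ATP read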
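Killing of trophozoites was scored by loss of ATP luminescence after a 48 hrs anaerobic exposure to compounds at 37 deg C, using 100 cells per well.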
Sfp inh = Sfp phosphopantetheinyl transferase inhibition; actives 3.5% (n = 310,000); Potency, µM, inactives show largest response in the series, negative = inhibition, actives largely listed as inhibitors; Biochemical Sfp PPTase activity, qHTS;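 note: the enzyme is Sfp with the accession as filed and its product quenches rhodamine fluorescence; potency is the fitted concentration of half-maximal effect; 0% = enzyme reaction without inhibitor and -100% = no enzyme wells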
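Sfp 15 nM + cpd, 15 min RT; start w/ rhodamine-CoA 5 uM, BHQ-2-YbbR 12.5 uM (final); 50 mM Hepes pH 7.6, 10 mM MgCl2, 0.01% NP-40, 0.01% BSA; read 525/598 nm at 0 and 30 min.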
FBPA coupling cs = counter-screen for Giardia aldolase inhibitors: coupling enzyme system. coupling enzyme system counterscreen, AmpLite Red fluorescence. activity change, negative = inhibition, % at 58.2 µM, hits read low. actives 0.67% (n = 290,000). AID 2472; in the data active = activity change below about -30%
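Activity here indicates interference with the coupling reaction, not aldolase inhibition. Compounds at 57.5 uM final met coupling enzymes for 10 min at RT; substrate and AmpLite Red detection followed, with a 525/598 nm fluorescence read after 20 min.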
ELG1 DNA repair = ELG1-dependent DNA repair inhibition. Potency, µM (doses to about 46.1 µM), for inactives: at the top dose activity change, negative = inhibition, actives largely listed as inhibitors. AID 504467. actives 2.3% (n = 330,000). HEK293T ELG1-luciferase reporter, luminescence, 16 h; DNA damage induced by 5-fluorouridine; note: potency is the fitted concentration of half-maximal effect; nearly all actives have a fitted effect of over 55% in size
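Reporter activity after DNA damage by 5-fluorouridine is monitored. Compound-treated cells incubate 16 hr at 37 °C, then ONE-Glo is added for 30 min before luminescence reading.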
Starred values were filed as active, the others as inactive; ? = inconclusive; . = no result shown; ! = not active in a repeat. Rows were chosen to be rich in hits. Some 5.5% of all compounds tested hit in one or more screens of this group. Unless noted, calls come from the whole dose curve; as a rule, active = well fitted curve in the direction sought with a large enough effect; inconclusive = small, poorly fitted or top-dose-only effect, or another doubt; inactive = no such curve, though single readings can be large; an effect the other way counts as inactive or inconclusive. Unless noted, % is set by controls: 0 for no effect and ±100 for the full control effect.

SMILES	Giardia kill	Sfp inh	FBPA coupling cs	ELG1 DNA repair
COc1cc(C(=O)Nc2cccc3cccnc23)cc(OC)c1OC	-17	-3%	-3	21µM*
Cc1ccc(C)c2[nH]c(=O)c(CN(Cc3nnnn3C3CCCCC3)CC3CCCO3)cc12 (stereo not given)	9	79µM*	-37*	?
O=C(Nc1ccccn1)C1CCN(S(=O)(=O)c2ccc(Cl)cc2)CC1	43	.	.	23%
O=C1Nc2ccc(S(=O)(=O)NCCCO)c3cccc1c23	-10	10%	0	?
Cc1ccc(S(=O)(=O)N2CCOCC2)cc1C(=O)NCCc1ccc(Cl)cc1	-5	.	.	0%
COC(=O)C1=C(Nc2ccccc2NC(=O)c2ccccc2C(=O)O)CSC1	-9	45µM*	-5	?
CCCNC(=O)CN1C(=O)NC(c2ccccc2)(c2ccccc2)C1=O	7	4%	1	5%
O=C(NCc1ccco1)c1cnn2c(C(F)(F)F)cc(-c3ccccc3)nc12	11	25µM*	2	?
Cc1ccc(-c2csc3ncnc(SCc4ccc(C(=O)O)cc4)c23)cc1	-22	50µM*	24	-3%
N#Cc1c(NC(=O)C2CC(c3ccccc3O)=NO2)sc2c1CCC2 (stereo not given)	23	25µM*	5	-23%
O=C(c1sccc1Cl)N1CCN(Cc2ccc3c(c2)OCO3)CC1	8	1%	9	21µM*
Cc1cc(C)c(S(=O)(=O)Nc2ccccc2C(=O)N2CCOCC2)c(C)c1	-16	2%	.	-4%
CN(C)CCCn1c(SCC(=O)N2c3ccccc3Sc3ccccc32)nc2ccccc2c1=O	-4	?	-2	?
Cc1ccc(N2CC(C(=O)Nc3nc4ccc(S(C)(=O)=O)cc4s3)CC2=O)cc1 (stereo not given)	3	45µM*	0	-6%
O=S(=O)(Cc1ccccc1)Oc1ccccc1	-4	-2%	-16	25%
COC(=O)CCC(=O)OC1(C)C(=O)C=C2C=C(CCCNC(=O)OC(C)(C)C)OC=C2C1=O (stereo not given)	.	5%	2	.
CC(C)N(C(=O)N1CCC(c2nc(-c3ccncc3)no2)CC1)C(C)C	1	9%	8	16µM*
O=C(NCCCN1C(=O)c2ccccc2C1=O)OCc1ccccc1	8	.	.	.
COc1ccc(Cn2c(=O)[nH]c3cc(C(=O)N4CCN(c5ccccc5F)CC4)ccc3c2=O)cc1	12	9%	1	6%
Cc1ccc(C(=O)N2CCN(S(=O)(=O)c3ccc(Br)cc3)CC2)o1	0	4%	3	-2%
CCOC(=O)c1c(C)n(-c2ccc(C)cc2)c2c(CC(C)=O)c(Br)c(OC)c(O)c12	0	12%	0	?
Cc1[nH]c(=O)[nH]c(=O)c1S(=O)(=O)Nc1ccc(Br)cc1F	-4	26%	4	6%
O=C1c2ccccc2C(=O)N1CC(O)COc1ccccc1Cl (stereo not given)	11	12%	-2	?
COc1ccccc1C(=O)NCCCCNC(=O)c1ccccc1OC	5	.	.	.
Cc1c(NC(=O)C(C)OC(=O)c2ccc([N+](=O)[O-])cc2Cl)c(=O)n(-c2ccccc2)n1C (stereo not given)	-2	.	.	.
SMILES	Giardia kill	Sfp inh	FBPA coupling cs	ELG1 DNA repair
Brc1ccc2c(c1)OCCOCCOc1cc(Br)ccc1OCCOCCOCCO2	14	8%	-1	21µM*
c1ccc(-c2nnc(-c3ccco3)o2)cc1	0	13%	3	?
CN1/C(=C\C(=O)CSc2nnc(N)s2)C(C)(C)c2ccccc21	-24	7%	3	-11%
CC1CCN(C(=O)COC(=O)Cn2cnc3ccccc32)CC1	-6	.	.	16%
CCN(C[C@H]1N[C@@](C)(C(=O)OC)[C@H]2C(=O)N(Cc3ccccc3)C(=O)[C@@H]12)C(=O)COC	-20	.	.	?
COc1ccc(C2OC3=C(Nc4cc(C)c(C)cc4N3)C2=O)cc1 (stereo not given)	-9	-6%	1	?
CC(C)(C)OC(=O)N(Cc1ccccc1)Cc1ccccc1OCc1cccc(NC(=O)c2ccccc2)c1	-4	.	.	.
COc1ccccc1C1C(C(C)=O)=C(C)N=c2s/c(=C\c3cc(OC)c(OC)c(OC)c3)c(=O)n21 (stereo not given)	16	1%	0	23µM*
COc1ccc(N2CCN(C(=O)CSc3nnnn3-c3ccc4c(c3)OCCO4)CC2)cc1	9	16%	0	23µM*
COc1ccccc1CCNC(=O)C(=O)NCC1OCCN1S(=O)(=O)c1ccc(OC)c(OC)c1 (stereo not given)	-9	0%	1	21µM*
NC(=O)c1c(NC(=O)c2cnccn2)sc2c1CCCC2	22	40µM*	-2	?
CCCCC1(c2ccc(F)cc2)NC(=O)N(CC(=O)Nc2ccc(N3CCOCC3)cc2)C1=O (stereo not given)	24	.	.	-24%
O=C(Nc1ccc(S(=O)(=O)N2CCCCC2)cc1)c1ccc(Cl)nc1	-19	.	.	?
Cc1cc(N/N=C/c2cccc([N+](=O)[O-])c2)nc(-n2nc(C)cc2C)n1	12	20%	4	-7%
CCN1CCN(S(=O)(=O)c2cc3c(cc2Cl)NC(=O)CO3)CC1	-12	11%	2	-1%
COC(=O)c1c(C)n(-c2ccc(OC)cc2)c2ccc(O)cc12	2	45µM*	-3	?
O=[N+]([O-])c1ccc(N2CCN(c3ccccc3Cl)CC2)cn1	-11	17%	0	9%
CCCCCCn1ccc(=N)cc1	2	-1%	-2	3.7µM*
Cc1c(C(=O)NCc2ccc(F)cc2)oc2ccc(S(=O)(=O)N3CCOCC3)cc12	-20	7%	-2	?
CC(C)N=C1NN=C(c2ccc(Cl)c(Cl)c2)CS1	-8	0%	0	?
CCOc1cc(/C=C2/SC(=S)NC2=O)ccc1OC(=O)c1ccco1	0	40µM*	9	?
COc1ccc(-c2nnc(-c3cc(OC)c(OC)c(OC)c3)o2)cc1OC	11	30%	1	23µM*
CCOc1ccc2[nH]c(=O)c(C(c3nnnn3C3CCCCC3)N3CCN(C)CC3)cc2c1 (stereo not given)	0	2%	2	15%
O=C(CN1C(=O)c2ccccc2S1(=O)=O)c1ccc2c(c1)OCCCO2	?	1%	0	1µM*
COC(=O)C(O)C1C(C)(C)C(OC(C)=O)C2CC3=C4CC(=O)OC(c5ccoc5)[C@]4(C)CCC3[C@@]1(C)C2=O (stereo not given in full)	.	5%	1	.
Cc1ccc(NC(=O)CNCc2ccc(Cl)cc2Cl)cc1S(=O)(=O)N(C)C	-3	79µM*	1	-6%
